The campaign covered roughly 200,000 compounds. About 80 (0.04%) were called active.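 Rule for the calls: active = activation above the mean across all tested compounds plus 3 SD, cutoff set per campaign (cut at about 5.5% in these data); inactive = the rest.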 The entries come from a sample that favours actives as a whole.
assay: Hsp70 transcriptional activators, primary screen, cell-based, HeLa, Hsp70 promoter luciferase, luminescence, 10 µM (AID 1203); conditions: HeLa Hsp70 promoter luciferase reporter, at 10 µM, stronger effect = higher value, scaled: vehicle 0, proteasome-inhibitor control 100%;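 note: 100% = MG132 at 30 µM as the positive control and 0% = DMSO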

Compound | activation
COc1ccc(CNC(=O)C2CCN(S(C)(=O)=O)CC2)cc1 | -0.22% (inactive)
COc1ccc(C)cc1S(=O)(=O)N(CC(=O)Nc1cccc([N+](=O)[O-])c1)c1ccc(C)cc1 | -0.49% (inactive)
CC(=O)c1ccc(NC(=S)N(Cc2ccccc2)C(C)C2CC2)cc1 (stereo not drawn) | -0.19% (inactive)
CC(C)c1ccc(C2C(C#N)=C(N)Oc3c2oc(CO)cc3=O)cc1 (stereo not drawn) | -0.2% (inactive)
CC1CC(C)(C)NC(=S)N1CCC(=O)N1CCN(Cc2ccccc2)CC1 (stereo not drawn) | -0.64% (inactive)
CN(C)c1ccc(C2Nc3ccccc3C(=O)N2NS(=O)(=O)c2ccccc2)cc1 (stereo not drawn) | -0.44% (inactive)
Cn1c(=O)cc(OCC(=O)N2CCN(c3ccccc3F)CC2)c2ccccc21 | 0.82% (inactive)
O=C(NC1CCc2ccccc21)C12CN(Cc3ccccc3)CC1C(c1cccc([N+](=O)[O-])c1)=NO2 (stereo not drawn) | -0.09% (inactive)
Cc1ccc(CN2CCN(Cc3ccc4ncccc4c3)CC2CCO)cc1 (stereo not drawn) | -0.4% (inactive)
Cc1ccccc1NC(=O)Cn1c(=O)n(CC2CCCO2)c(=O)c2ccccc21 (stereo not drawn) | -0.17% (inactive)
CCOC(=O)NC(=O)CSc1nnc(SCCC(=O)O)s1 | -0.37% (inactive)
COc1ccc(C(=O)CSc2nnnn2C)c(OC)c1 | 0.02% (inactive)
Cc1cc(C)c(OCCN2CC(C)OC(C)C2)c(Br)c1 (stereo not drawn) | -0.19% (inactive)
Cc1cccc(NC(=S)NC(=O)c2ccc(Br)o2)c1 | 0.26% (inactive)
CC(=O)c1c(C)[nH]c(C(=O)OCC(=O)NCCC(C)C)c1C | -0.33% (inactive)
CC(C)(C)NCCCOc1ccc(Cl)cc1C(C)(C)C | -0.26% (inactive)
CCOC(=O)NN1C(=O)c2ccccc2NC1c1cccc(O)c1 (stereo not drawn) | -0.06% (inactive)
CC(=O)c1ccc(NC(=O)C(C)N(C)CC(=O)Nc2ccccc2Cl)cc1 (stereo not drawn) | -0.06% (inactive)
Cc1cccc(C)c1NC(=S)N(Cc1cccnc1)Cc1ccccc1Cl | -0.11% (inactive)
CC[C@H]1OC(=O)[C@H](C)[C@@H](O[C@H]2C[C@@](C)(OC)[C@@H](O)[C@H](C)O2)[C@H](C)[C@@H](O[C@@H]2O[C@H](C)C[C@H](N(C)C)[C@H]2O)[C@](C)(O)C[C@@H](C)[C@@H]2N[C@@H](COCCOC)O[C@H]([C@H]2C)[C@]1(C)O | -0.19% (inactive)
O=C(NNC(=S)Nc1ccc(Br)cc1Cl)c1ccco1 | -0.21% (inactive)
C/C(=N\Nc1ncc(Cl)cc1Cl)c1cccs1 | -0.17% (inactive)

Compound | activation
O=C(O)c1n[nH]nc1-c1ccccc1 | -0.44% (inactive)
CCC(=O)OCc1c(C(F)(F)F)nn(C)c1Oc1cccc(C(F)(F)F)c1 | -0.27% (inactive)
CCOC(=O)c1c(NC(=S)NC(=O)/C=C/c2cccs2)sc(C)c1C | -0.28% (inactive)
COc1ccc(/C=C/C(=O)Nc2ccc(C34CC5CC(CC(O)(C5)C3)C4)cc2)cc1OC | 0.8% (inactive)
COC(=O)CN1C(=S)N(c2ccccc2)C(=O)C1CC(=O)Nc1ccc(Cl)cc1 (stereo not drawn) | -0.13% (inactive)
COc1ccc(Cn2c(=O)cc(C)[nH]c2=S)cc1 | 0.13% (inactive)
Fc1cccc(Cc2noc(CN3CCN(c4cnccn4)CC3)n2)c1 | 0.1% (inactive)
COc1ccc(/C=N/N=C/c2c[nH]c(=O)c(C#N)c2Nc2ccccc2)cc1 | -0.38% (inactive)
Cc1nc(S(=O)(=O)c2ccc(Br)cc2)nc2c1CCC2 | -0.24% (inactive)
COc1ccc(-c2nc(N)sc2C2(O)C(=O)Nc3c(Br)cc(F)cc32)cc1OC (stereo not drawn) | -0.09% (inactive)
CCN(CC)S(=O)(=O)c1ccc(NC(=O)c2cccnc2Cl)c(NC(=O)c2cccnc2Cl)c1 | -0.26% (inactive)
C/C(=N\NC(=O)CNc1cccc2ccccc12)c1ccc(Br)s1 | -0.39% (inactive)
CC(C)(C)c1ccc(NC(=O)COC(=O)CCc2nc3ccccc3c(=O)[nH]2)cc1 | -0.35% (inactive)
O=C(COc1ccc(Cl)cc1[N+](=O)[O-])N1CCCCC1 | 0.04% (inactive)
N=C1C(=O)OCC1c1ccccc1NC(=O)CN1CCCCC1 (stereo not drawn) | -0.34% (inactive)
OCCC1CN(Cc2ccc3nsnc3c2)CCN1C1CCCCC1 (stereo not drawn) | -0.14% (inactive)
c1ccc(-n2nnnc2NC2CCCCCC2)cc1 | -0.52% (inactive)
CSCCC(NC(=O)COc1ccccc1)C(=O)Nc1ccc(C)cc1 (stereo not drawn) | -0.22% (inactive)
CC(=O)N1CCN(CC(=O)Nc2ccc(SC(F)F)cc2)CC1 | -0.16% (inactive)
COc1ccc(C/C(C)=N/NC(=O)c2ccncc2)cc1 | -0.08% (inactive)
O=S(=O)(ON(c1ccccc1)S(=O)(=O)c1ccccc1)c1ccccc1 | -0.24% (inactive)
Cc1ccc(-c2ccc(/C=N/NC(=O)CN3CCOCC3)o2)cc1[N+](=O)[O-] | -0.19% (inactive)

Compound | activation
COc1ccc(CC(=O)Nc2cc(S(=O)(=O)N3CCCCC3)ccc2N2CCN(C)CC2)cc1 | -0.39% (inactive)
COc1ccc(N(CC(=O)Nc2ccc(C)cc2C)S(=O)(=O)c2ccccc2[N+](=O)[O-])c(OC)c1 | -0.09% (inactive)
COc1ccc(NC(=O)COC(=O)c2ccc(NS(=O)(=O)/C=C/c3ccccc3)cc2)cc1 | -0.47% (inactive)
O=C(CN1C(=O)NC2(CCCC2)C1=O)NCC1CCCO1 (stereo not drawn) | 0.18% (inactive)
NC(=O)c1ccc(NC(=O)COC(=O)c2c3c(nc4ccccc24)/C(=C\c2ccc4c(c2)OCO4)CCC3)cc1 | -0.43% (inactive)
O=C(Nc1ccccc1Cl)/C(Cl)=C(\Cl)S(=O)c1ccccc1 (stereo not drawn) | 26.1% (active)
CN(C)c1ccc(C(CNC(=O)c2ccc(F)cc2)c2c[nH]c3ccccc23)cc1 (stereo not drawn) | -0.32% (inactive)
Cc1cc(C(=O)NNC(=O)c2cccc(S(=O)(=O)N3CCOCC3)c2)c2ccccc2n1 | -0.21% (inactive)
CCOc1ccc(-c2n[nH]c(C)c2-c2ccccn2)c(O)c1 | -0.39% (inactive)
Cc1ccc(C(=O)NCC(=O)O)s1 | 0.11% (inactive)
O=C(CSc1nncs1)NC1CCCc2ccccc21 (stereo not drawn) | -0.09% (inactive)
C/C(CC(=O)N1CCN(C=O)CC1)=N\NC(=O)c1ccc(Br)cc1 | -0.22% (inactive)
C/C(=N\NC(=O)CCn1nc(C)cc1C)C(C)(C)C | -0.13% (inactive)
Cc1cc(C)c2[nH]c(=O)c(CN(Cc3ccccc3)C(=S)NCCCN(C)C)cc2c1 | -0.22% (inactive)
Cc1cccc(NC(=S)Nc2ccc3cn[nH]c3c2)c1 | -0.39% (inactive)
NS(=O)(=O)c1ccc(CCNC(=S)Nc2ccc(S(N)(=O)=O)cc2)cc1 | 0.04% (inactive)
COc1ccc(S(=O)(=O)N(C)CC(=O)N2CCCC2)cc1Cl | -0.1% (inactive)
Cc1cc(Cl)ccc1OCCCC(=O)NCc1ccncc1 | 0.28% (inactive)
COc1cccc(-c2nn(-c3ccccc3)cc2/C=C(\C#N)C(=O)NCCCn2ccnc2)c1 | -0.06% (inactive)
Cc1ccc(NC(=O)c2cccnc2C(=O)Nc2ccc(C)cc2)cc1 | -0.14% (inactive)
CCOc1ccc(C(CC(=O)O)n2cnnn2)cc1OC (stereo not drawn) | -0.16% (inactive)
Cc1ccnc(SCC(N)=O)n1 | -0.02% (inactive)

Compound | activation
CCc1ccccc1NC(=O)CN(C)C(=O)COc1ccc(C)nc1[N+](=O)[O-] | -0.28% (inactive)
COCCNC(=S)N(Cc1cccnc1)Cc1ccc(OC)c(OC)c1 | -0.35% (inactive)
CCOCCCNC(=O)C(NC(=O)c1ccccc1O)c1ccccc1 (stereo not drawn) | -0.12% (inactive)
CC(C)CN(C(=O)CN1CCN(S(=O)(=O)c2ccccc2)CC1)c1c(N)n(CC(C)C)c(=O)[nH]c1=O | 0.23% (inactive)
CC(=O)Nc1ccc(OCC(=O)NCc2ccc(C)cc2)cc1 | -0.17% (inactive)
Cc1ccccc1N1C(=O)C(Oc2ccc(Cl)cc2)C1CNCC1CCCO1 (stereo not drawn) | -0.08% (inactive)
Cc1ccc(NC(=S)N(CCCN2CCCC2)Cc2cccn2Cc2ccc(Cl)cc2)cc1 | 0.2% (inactive)
O=S(=O)(N1CCCCC1)N1CCNCC1 | -0.19% (inactive)
O=S(=O)(c1ccc(F)cc1)n1ccc(-c2cnc(-c3ccccc3)s2)n1 | -0.1% (inactive)
O=C(CO/N=C/c1ccc(OC(F)F)cc1)NCc1ccc(F)cc1 | 0.12% (inactive)
COCC(C)n1c(SCc2ccc(C(=O)OC)o2)nc2ccccc2c1=O (stereo not drawn) | -0.28% (inactive)
NNC(=O)c1cnn(-c2ccccc2)c1C(F)(F)F | 0.08% (inactive)
COCc1c(C(=O)OCc2c(C)noc2C)oc2ccccc12 | 0.25% (inactive)
COc1ccc(NC(=S)Nc2ccccc2Cl)cn1 | -0.12% (inactive)
O=C(Nc1ccccc1F)c1ccccc1-c1ccc(C(F)(F)F)cc1 | -0.36% (inactive)
CCC(C)(C(=O)Nc1ccccc1C)N(C(=O)CNC(C)=O)c1ccc(C)cc1 (stereo not drawn) | -0.25% (inactive)
CC(OC(=O)c1ccccc1N1C(=O)C2C3CCC(C3)C2C1=O)C(=O)c1ccccc1 (stereo not drawn) | -0.1% (inactive)
Cc1cccc(CSc2nnc(C)c(=O)n2N)c1 | -0.18% (inactive)
O=[N+]([O-])c1cccc(C2=NCCS2)c1 | -0.29% (inactive)
COC(=O)C1=CN(Cc2ccc(OC)c(OC)c2)C=C(C(=O)OC)C1c1cccs1 | -0.18% (inactive)
COc1ccc(NC(=S)NCCNC(C)=O)cc1 | 0.67% (inactive)
O=C(Cc1cc(=O)[nH][nH]1)N/N=C/c1ccccc1[N+](=O)[O-] | -0.41% (inactive)

— PubChem BioAssay AID1203 (The Scripps Research Institute Molecular Screening Center, 2008)
